Results from PubChem BioAssay (NCI).
Compounds without any hit were thinned out: in the full panel of roughly 79,000, 15% have a hit. Unmarked numbers belong to inactive results. Activity calls are given as the source filed them. Rule as the data show it: active = growth inhibition above about 70%; inactive = the rest.

Tests used:
[1] = NCI Yeast Anticancer Drug Screen. Data for the rad50 strain (AID 155);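 also: 0% = growth of vehicle-only cultures of the same strain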; conditions: S. cerevisiae rad50 strain growth inhibition, stronger effect = higher value
Outline: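 Readout: growth inhibition relative to vehicle-treated cultures. Compound exposure was carried out in a genetically defined yeast strain deficient in DNA damage repair.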

[2] = NCI Yeast Anticancer Drug Screen. Data for the mec2-1 strain (AID 157); conditions: S. cerevisiae mec2-1 strain, stronger effect = higher value
Outline: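 Using mec2-1 yeast: add compound, measure growth, express inhibition versus vehicle-treated cultures.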

[3] = NCI Yeast Anticancer Drug Screen. Data for the sgs1 mgt1 strain (AID 161);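 also: 0% = growth of cultures given vehicle only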; conditions: S. cerevisiae sgs1 mgt1 strain, stronger effect = higher value
Outline: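 Percent growth inhibition was derived by comparing compound-exposed mutant yeast with vehicle-exposed cultures. The strain carries alterations in DNA damage repair.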

[4] = NCI Yeast Anticancer Drug Screen. Data for the cln2 rad14 strain (AID 165);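 also: 0% = growth equal to vehicle treated cultures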; conditions: S. cerevisiae cln2 rad14 strain, stronger effect = higher value
Outline: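 Yeast strain cln2 rad14, bearing defects in cell cycle control and DNA repair, serves as the test system; values reflect growth inhibition compared with vehicle.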

[5] = NCI Yeast Anticancer Drug Screen. Data for the bub3 strain (AID 167); conditions: S. cerevisiae bub3 mutant strain, stronger effect = higher value
Outline: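 Readout: yeast growth inhibition, expressed relative to vehicle-only wells. The test organism is a mutant strain from a panel with lesions in DNA repair or checkpoint genes.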

[6] = NCI Yeast Anticancer Drug Screen. Data for the mlh1 rad18 strain (AID 175); conditions: S. cerevisiae mlh1 rad18 strain growth inhibition, stronger effect = higher value
Outline: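 Steps: expose repair-defective yeast to compound; measure growth; express inhibition against vehicle-treated controls.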

[7] = at 5.0 µM (retest, dose inferred, filed as 0.5)
[8] = at 50.0 µM (retest, dose inferred, filed as 5.0)

Row | Compound | growth inhibition [1, 7] | growth inhibition [1, 8] | growth inhibition ([1]; at 50.0 µM) | growth inhibition [2, 7] | growth inhibition [2, 8] | growth inhibition ([2]; at 50.0 µM) | growth inhibition [3, 7] | growth inhibition [3, 8] | growth inhibition ([3]; at 50.0 µM) | growth inhibition [4, 7] | growth inhibition [4, 8] | growth inhibition ([4]; at 50.0 µM) | growth inhibition [5, 7] | growth inhibition [5, 8] | growth inhibition ([5]; at 50.0 µM) | growth inhibition [6, 7] | growth inhibition [6, 8] | growth inhibition ([6]; at 50.0 µM)
1 | CCN1CCC(O)(/C=C/c2cccc(C)c2)C(C(=O)/C=C/c2cccc(C)c2)C1 (configuration not stated) | 42% | 96% (active) | 91% (active) | 41% | 98% (active) | 93% (active) | 95% (active) | 92% (active) | 90.8% (active) | 91% (active) | 93% (active) | 90.2% (active) | 95% (active) | 96% (active) | 88.2% (active) | 64% | 98% (active) | 92.7% (active)
2 | C=C(C)[P+](C)(c1ccccc1)c1ccccc1 | -12% | 25% | 72.7% (active) | -12% | 6% | 0.95% | -8% | 22% | 28.9% | 1% | -2% | 4.4% | -18% | 6% | -9.3% | -4% | 4% | 29.3%
3 | N#Cc1c(-c2ccc(Cl)cc2)c(-c2ccc(Cl)cc2)nn(CCOC(=O)CN)c1=O | 18% | 94% (active) | 40.5% | 10% | 96% (active) | 57% | -27% | 89% (active) | 45.6% | 6% | 82% (active) | 18.6% | -16% | 86% (active) | 35.1% | 22% | 97% (active) | 87% (active)
4 | C=C(CN(C)C)C(=O)c1ccccc1Cl | -10% | 90% (active) | 90.8% (active) | -15% | 80% (active) | 92.7% (active) | 15% | 95% (active) | 92.5% (active) | -10% | 25% | 7.9% | -14% | 96% (active) | 70.6% (active) | 46% | 98% (active) | 98.1% (active)
5 | COc1cccc2c1C(=O)c1c(O)c3c(c(O)c1C2=O)C[C@@](O)(/C(C)=N/NC(=O)c1ccc(Cl)c(Cl)c1)C[C@@H]3OC1CC(N)C(O)C(C)O1 (some centres not stated) | 89% (active) | 99% (active) | 42% | 25% | 99% (active) | 50.4% | 25% | 99% (active) | 44.6% | 5% | 98% (active) | 72.7% (active) | 43% | 99% (active) | 98.5% (active) | 33% | 99% (active) | 52.6%
6 | COc1ccc(CSC(=S)Nc2ccc(Cl)c([N+](=O)[O-])c2)cc1 | 48% | 92% (active) | 88.5% (active) | 50% | 95% (active) | 77.1% (active) | 56% | 99% (active) | 88.4% (active) | 43% | 97% (active) | 9% | 77% (active) | 99% (active) | 21.5% | 79% (active) | 98% (active) | 94.1% (active)
7 | O=C(NNc1nc(-c2ccccc2)cs1)C(F)(F)F | 83% (active) | 97% (active) | 86.8% (active) | 74% (active) | 98% (active) | 89.7% (active) | 91% (active) | 99% (active) | 87.5% (active) | 50% | 91% (active) | 87% (active) | 97% (active) | 99% (active) | 85.7% (active) | 93% (active) | 94% (active) | 91.2% (active)
8 | O=C(CC[P+](c1ccccc1)(c1ccccc1)c1ccccc1)c1ccccc1 | 10% | 78% (active) | 94.8% (active) | 6% | 92% (active) | 94.8% (active) | 4% | 74% (active) | 86.2% (active) | -3% | 71% (active) | 95.6% (active) | 7% | 79% (active) | 94.8% (active) | 3% | 84% (active) | 93.1% (active)
9 | Cn1c2nc(-[n+]3ccc4ccccc4c3)nc-2c([O-])n(C)c1=O | 34% | 95% (active) | -9.45% | 12% | 96% (active) | 3.55% | 15% | 96% (active) | -13.1% | 3% | 84% (active) | 49% | 8% | 97% (active) | 0.2% | 12% | 98% (active) | -3.35%
